# PubChem BioAssay (Tox21)
# Results filed as inconclusive are left out. Values without a mark were called inactive. Calls of active or inactive are those of the source. Calls follow the shape of the dose curve; as a rule, active = well fitted curve in the direction sought with a large enough effect in the signal ratio in the repeat runs (not every such curve was filed as active); inconclusive = weak or mixed curves, or a change in a side signal; inactive = no such curve, though single readings can be large or run the other way; the % refers to the signal ratio.
# Assay: qHTS assay to identify small molecule agonists of the NFkB signaling pathway (AID 1159509)
# Details: NFkB-bla ME-180 cells, beta-lactamase FRET ratio, 5 h; series mostly up to 61 µM
# Source text: National Center for Advancing Translational Sciences [NCATS]
# NIH Chemical Genomics Center [NCGC]
# U.S. Environmental Protection Agency [EPA]
# National Institutes of Environmental Health Sciences [NIEHS]
# National Toxicology Program [NTP]
# U.S. Food and Drug Administration [FDA]
# Transcription factors and their stimulated target gene expression play pivotal roles across many cellular processes including responses to environmental stimuli. Proper regulation of associated pathways is critical to maintain cell health and function. Constitutive activation of transcription factor pathways has been implicated in tumors as it may block cellular functions such as apoptosis and lead to invasion and metastasis. One important transcription factor that stimulates gene expression in response to cytokines, UV radiation, and other stimuli is nuclear factor-kappa B (NFkB). To measure activation of the NFkB pathway, the CellSensor NFkB-bla ME-180 cell line (Life Technologies, Carlsbad, CA) that stably expresses beta-lactamase reporter gene under the regulation of a NF-kB response element was used. This assay allows measurement of the NFkB pathway activity induced by compounds in a ME-180 cell line. This system quantitates NF-kB activity using a FRET-based assay system where beta-lactamase expression disrupts FRET, allowing for fluorescent measurement of activity. This cell line has been used to screen the Tox21 10K compound library and to identify compounds that induce the NFkB pathway activity.
# Tox21 Assay Protocol Summary:
# NFkB-bla ME-180 cells were dispensed at 2,000 cells/6 uL of assay medium per well into black wall/clear-bottom 1536-well plates using a Multidrop Combi (ThermoFisher Scientific, Waltham, MA) dispenser. After the assay plates were incubated at 37 C and 5% CO2 for an overnight, 23 nL of compounds dissolved in DMSO, positive controls or DMSO only was transferred to the assay plate by a Pintool station (Kalypsys, San Diego, CA). The assay plates were incubated at 37 C and 5% CO2 for 5 hr. One uL of LiveBLAzer B/G FRET substrate (Life Technologies) was added using a Flying Reagent Dispenser (Aurora Discovery, San Diego, CA) and the plates were incubated at room temperature for 1.5 hr. Fluorescence intensity (405 nm excitation, 460 nm and 530 nm emissions) was measured using an Envision plate reader (PerkinElmer, Shelton, CT).
# % is scaled to controls: 0 for no effect and ±100 for the full control effect.
Structure (SMILES),outcome,activation
CC(=O)OC1CCCCC1C(C)(C)C (stereo not given),inactive,–
CCC(C)C(=O)OCCc1ccccc1 (stereo not given),inactive,–
O=C(O)CSCC(=O)NC1CCSC1=O (stereo not given),inactive,–
CN1CCOC(c2ccccc2)c2ccccc2C1 (stereo not given),inactive,–
CC/C=C\CCOC(=O)c1ccccc1O,inactive,–
COC(=O)c1cc(Cl)cc(Cl)c1,inactive,–
CC(C)CCOC(=O)c1ccccc1,inactive,–
C=Cc1ccc(C(C)(C)C)cc1,inactive,–
COc1ccc2c(c1)c1c3n2CCN(C)C3=NCC1,inactive,–
O=C1c2ccccc2C(=O)c2cc(Cl)ccc21,–,-0.467% [at 6.95 µM]
O=C(O)CNC(=O)CNC(=O)CNC(=O)CSC(=O)c1ccccc1,inactive,–
CC(C)OC(=O)CCC(=O)OC(C)C,inactive,–
Cc1cc(-c2ccccc2)nnc1NCCN1CCOCC1,inactive,–
CC(=O)CCc1ccc(OC(C)=O)cc1,inactive,–
c1ccc(-c2nn[nH]n2)cc1,inactive,–
CC(C)Cn1cnc2c1c(=O)n(C)c(=O)n2C,inactive,–
CCC(C)C(C)=O (stereo not given),inactive,–
CC1(C)Cc2cccc(N)c2O1,inactive,–
C/C(CC(C)C)=N\O,inactive,–
CCN(CC)CCN,inactive,–

Structure (SMILES),outcome,activation
O=C1CCC(=O)N1Cl,inactive,–
CCCCOCC(C)O (stereo not given),inactive,–
CC12CCC(C1)C(C)(C)C2O (stereo not given),inactive,–
CCO[Si](CC)(OCC)OCC,inactive,–
CC(C)C[C@@H]1[C@H](c2ccccc2)OC(=O)N1CCCN1CCCCCC1,inactive,–
[O-][n+]1cccc(/C(Cl)=N/OC[C@@H](O)CN2CCCCC2)c1,inactive,–
Cc1c(N)cccc1Cl,inactive,–
CC1=NN(c2ccc(S(=O)(=O)O)cc2)C(=O)C1,inactive,–
NCc1ccc(S(N)(=O)=O)cc1,inactive,–
Cc1cccc(Cl)c1,inactive,–
CC(S)C(C)S (stereo not given),inactive,–
CC(=O)Nc1ccc(OC(=O)c2ccccc2OC(C)=O)cc1,inactive,–
OC1(c2ccc(Cl)cc2)CCNCC1,inactive,–
N#CCC(=O)NN,inactive,–
Cc1c(C(=O)c2c[nH]n(C)c2=O)ccc(S(C)(=O)=O)c1C1=NOCC1,inactive,–
CC1=C(C(=O)O)N2C(=O)[C@@H](NC(=O)[C@H](N)C3=CCC=CC3)[C@H]2SC1,inactive,–
CCOCCOCC,inactive,–
c1ccc2c(CC3=NCCN3)cccc2c1,inactive,–
Nc1nc(-c2ccccc2)c(Br)c(=O)[nH]1,inactive,–
CCCCOC(=O)C(C)O (stereo not given),inactive,–
